Measurements from PubChem BioAssay AID1159580 (chemical genetic matrix, 2015).
Hit rate of the full screen: of about 5,500 compounds, about 2,000 (36%) were called active. Another 18% or so got no clear call; they are omitted. No stated cut-off is given here; in the data, active means normalized growth mostly below about 0.91 (no sharp cut-off); inconclusive means no clear call, values can overlap the other calls; inactive means mostly above about 0.92. Some of the results follow.

Experiment: chemical genetic growth profiling, strain panel (AID 1159580);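 further: tested at 20 µM; growth read once vehicle control cultures reached saturation at 30 °C; 1 = growth at the plate median or of vehicle wells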
Details: growth OD

Measured: normalized growth

O=C(O)c1ccccc1OP(=O)(O)O
inactive: S. cerevisiae deletion strains, locus YJR066W, strain TOR1, stronger effect = lower value 0.875 | S. cerevisiae deletion strains, locus YKL009W, strain mrt4, stronger effect = lower value 0.997 | S. cerevisiae deletion strains, locus YKL068W, stronger effect = lower value 0.988 | S. cerevisiae deletion strains, locus YKL085W, strain MDH1 (second series), stronger effect = lower value 0.986 | S. cerevisiae deletion strains, locus YKL085W, strain MDH1, stronger effect = lower value 0.986 | S. cerevisiae deletion strains, locus YKL160W, strain elf1, stronger effect = lower value 0.981 | S. cerevisiae deletion strains, locus YKL190W, strain CNB1, stronger effect = lower value 1 | S. cerevisiae deletion strains, locus YKR001C, strain vps1, stronger effect = lower value 0.984 | S. cerevisiae deletion strains, locus YKR026C, strain gcn3, stronger effect = lower value 1.01 | S. cerevisiae deletion strains, locus YKR091W, strain srl3, stronger effect = lower value 1 | S. cerevisiae deletion strains, locus YLL001W, strain dnm1, stronger effect = lower value 1.03 | S. cerevisiae deletion strains, locus YLL026W, stronger effect = lower value 1 | S. cerevisiae deletion strains, locus YLL041C, strain sdh2, stronger effect = lower value 0.992 | S. cerevisiae deletion strains, locus YLR027C, strain aat2, stronger effect = lower value 1 | S. cerevisiae deletion strains, locus YLR039C, strain RIC1, stronger effect = lower value 1.01 | S. cerevisiae deletion strains, locus YLR058C, strain SHM2, stronger effect = lower value 1.02 | S. cerevisiae deletion strains, locus YLR102C, strain apc9, stronger effect = lower value 0.992 | S. cerevisiae deletion strains, locus YLR113W, strain HOG1, stronger effect = lower value 0.967 | S. cerevisiae deletion strains, locus YLR221C, strain rsa3, stronger effect = lower value 0.995 | S. cerevisiae deletion strains, locus YLR258W, strain gsy2, stronger effect = lower value 1.02 | S. cerevisiae deletion strains, locus YLR262C, strain YPT6 (second series), stronger effect = lower value 0.995 | S. cerevisiae deletion strains, locus YLR262C, strain YPT6, stronger effect = lower value 1.05 | S. cerevisiae deletion strains, locus YLR268W, strain sec22, stronger effect = lower value 1.01 | S. cerevisiae deletion strains, locus YLR320W, strain mms22, stronger effect = lower value 1.02 | S. cerevisiae deletion strains, locus YLR330W, strain CHS5, stronger effect = lower value 1.01 | S. cerevisiae deletion strains, locus YLR342W, strain FKS1 (second series), stronger effect = lower value 1 | S. cerevisiae deletion strains, locus YLR342W, strain FKS1, stronger effect = lower value 1 | S. cerevisiae deletion strains, locus YLR357W, strain rsc2, stronger effect = lower value 1.03 | S. cerevisiae deletion strains, locus YLR370C, strain arc18, stronger effect = lower value 1.01 | S. cerevisiae deletion strains, locus YLR371W, strain rom2, stronger effect = lower value 0.987 | S. cerevisiae deletion strains, locus YLR384C, strain iki3, stronger effect = lower value 1.01 | S. cerevisiae deletion strains, locus YLR418C, strain cdc73, stronger effect = lower value 0.994 | S. cerevisiae deletion strains, locus YML016C, strain PPZ1, stronger effect = lower value 1.01 | S. cerevisiae deletion strains, locus YML032C, strain rad52, stronger effect = lower value 0.997 | S. cerevisiae deletion strains, locus YML120C, strain ndi1, stronger effect = lower value 1 | S. cerevisiae deletion strains, locus YML124C, strain tub3, stronger effect = lower value 0.996 | S. cerevisiae deletion strains, locus YMR058W, strain fet3, stronger effect = lower value 1.01 | S. cerevisiae deletion strains, locus YMR078C, strain ctf18, stronger effect = lower value 0.988 | S. cerevisiae deletion strains, locus YMR125W, strain sto1, stronger effect = lower value 1.02 | S. cerevisiae deletion strains, locus YMR129W, stronger effect = lower value 1 | S. cerevisiae deletion strains, locus YMR205C, strain PFK2, stronger effect = lower value 1.03 | S. cerevisiae deletion strains, locus YMR223W, strain ubp8, stronger effect = lower value 0.993 | S. cerevisiae deletion strains, locus YMR231W, strain pep5, stronger effect = lower value 1 | S. cerevisiae deletion strains, locus YMR263W, strain SAP30, stronger effect = lower value 1.02 | S. cerevisiae deletion strains, locus YMR307W, strain GAS1, stronger effect = lower value 1 | S. cerevisiae deletion strains, locus YNL067W, strain RPL9B, stronger effect = lower value 1.01 | S. cerevisiae deletion strains, locus YNL071W, strain lat1, stronger effect = lower value 1.01 | S. cerevisiae deletion strains, locus YNL183C, strain NPR1, stronger effect = lower value 0.872 | S. cerevisiae deletion strains, locus YNL209W, strain ssb2, stronger effect = lower value 1 | S. cerevisiae deletion strains, locus YNL233W, strain BNI4, stronger effect = lower value 1.02 | S. cerevisiae deletion strains, locus YNL248C, strain rpa49, stronger effect = lower value 0.971 | S. cerevisiae deletion strains, locus YNL250W, strain rad50, stronger effect = lower value 0.983 | S. cerevisiae deletion strains, locus YNL271C, strain bni1, stronger effect = lower value 0.981 | S. cerevisiae deletion strains, locus YNL298W, strain CLA4, stronger effect = lower value 0.982 | S. cerevisiae deletion strains, locus YNL307C, strain MCK1, stronger effect = lower value 0.986 | S. cerevisiae deletion strains, locus YNL322C, strain KRE1 (second series), stronger effect = lower value 0.983 | S. cerevisiae deletion strains, locus YNR049C, strain mso1, stronger effect = lower value 1 | S. cerevisiae deletion strains, locus YNR052C, strain pop2, stronger effect = lower value 0.999 | S. cerevisiae deletion strains, locus YOL006C, strain TOP1, stronger effect = lower value 1.03 | S. cerevisiae deletion strains, locus YOL012C, strain htz1 0.778 | S. cerevisiae deletion strains, locus YOL147C, strain pex11, stronger effect = lower value 1 | S. cerevisiae deletion strains, locus YOR001W, strain rrp6, stronger effect = lower value 0.976 | S. cerevisiae deletion strains, locus YOR061W, strain CKA2, stronger effect = lower value 1.01 | S. cerevisiae deletion strains, locus YOR069W, strain VPS5, stronger effect = lower value 1.01 | S. cerevisiae deletion strains, locus YOR070C, strain gyp1, stronger effect = lower value 0.998 | S. cerevisiae deletion strains, locus YOR080W, strain dia2, stronger effect = lower value 1.01 | S. cerevisiae deletion strains, locus YOR083W, strain WHI5, stronger effect = lower value 0.969 | S. cerevisiae deletion strains, locus YOR106W, strain vam3, stronger effect = lower value 0.983 | S. cerevisiae deletion strains, locus YOR136W, strain idh2, stronger effect = lower value 0.994 | S. cerevisiae deletion strains, locus YOR144C, strain elg1, stronger effect = lower value 0.991 | S. cerevisiae deletion strains, locus YOR184W, strain ser1, stronger effect = lower value 1 | S. cerevisiae deletion strains, locus YOR231W, strain MKK1, stronger effect = lower value 0.981 | S. cerevisiae deletion strains, locus YOR265W, strain rbl2, stronger effect = lower value 0.997 | S. cerevisiae deletion strains, locus YOR270C, strain vph1, stronger effect = lower value 1.01 | S. cerevisiae deletion strains, locus YOR290C, strain snf2, stronger effect = lower value 0.983 | S. cerevisiae deletion strains, locus YOR316C, strain cot1, stronger effect = lower value 0.99 | S. cerevisiae deletion strains, locus YPL051W, strain arl3, stronger effect = lower value 0.991 | S. cerevisiae deletion strains, locus YPL055C, strain LGE1, stronger effect = lower value 1.03 | S. cerevisiae deletion strains, locus YPL078C, strain atp4, stronger effect = lower value 0.968 | S. cerevisiae deletion strains, locus YPL106C, strain sse1, stronger effect = lower value 1.01 | S. cerevisiae deletion strains, locus YPL240C, strain hsp82, stronger effect = lower value 1 | S. cerevisiae deletion strains, locus YPL241C, strain CIN2, stronger effect = lower value 1.01 | S. cerevisiae deletion strains, locus YPL256C, strain CLN2, stronger effect = lower value 0.948 | S. cerevisiae deletion strains, locus YPR119W, strain clb2, stronger effect = lower value 0.993 | S. cerevisiae deletion strains, locus YPR141C, strain kar3, stronger effect = lower value 0.98 | S. cerevisiae deletion strains, locus YPR163C, strain tif3, stronger effect = lower value 0.989 | S. cerevisiae deletion strains, locus YPR167C, strain met16, stronger effect = lower value 0.986 | S. cerevisiae deletion strains, strain wtn01, stronger effect = lower value 1.02 | S. cerevisiae strains, strain wild type, stronger effect = lower value 1.01
